Activity calls are given as the source filed them.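 The calls were made as follows, unless noted: active = NADPH fluorescence slope more negative than the mean of all samples by about 3 SD, 99.7% confidence; inactive = the rest.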
Experiments:
[1] = inhibitors of TNFa-induced NFkB p65 translocation, primary screen, imaging, HUVEC, MLSMR starter and 10KST1 sets (AID 438;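 active = inhibition above 20% together with a positive visual image hit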;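 also: compound added about 3h40 before a 20 min TNFalpha stimulation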;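 as to inhibition: signal is the nuclear over cytoplasmic p65 intensity ratio per well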); details: HUVEC TNFa-induced p65 nuclear translocation; cell count: measured here: nuclei count (cytotoxicity indicator), at 2.08 µM; inhibition: at 2 µM, stronger effect = higher value, 0% TNFa-plus-vehicle, 100% no-TNFa wells
[2] = reduction of polyQ htt aggregates in cells – imaging, exon1htt(103Q)mCFP cells, high-content imaging, primary screen (AID 483;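 active = visual image review flags a hit and inhibition of aggregation exceeds 20%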;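 also: compound exposure lasted 3 days before fixation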;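 as to nuclei count: percent of the per-plate median nuclei count of sample wells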); details: exon1htt(103Q)mCFP cell line, aggregate imaging, at 2 µM; inhibition of aggregation: stronger effect = higher value; nuclei count: measured here: cell count, toxicity
[3] = endothelial E-selectin expression blockers – imaging, HUVEC, immunofluorescence, MLSMR starter and 10KST1 sets, primary screen (AID 487;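 active = visually confirmed hit in the image check and inhibition above 20%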;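 as to inhibition: signal is fraction of cell area covered by stained E-selectin grains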;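 as to nuclei count: 100% = median nuclei count of all wells on the same plate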); details: HUVEC TNFalpha-induced E-selectin immunofluorescence imaging, at 2 µM; inhibition: stronger effect = higher value; nuclei count: measured here: cell number, toxicity
[4] = target: Voltage-gated potassium channel subunit beta-2 (Rattus norvegicus) (UniProt P62483); assay: inhibitors of rat Kvbeta2 reductase activity – biochemical, NADPH fluorescence, primary screen (AID 622;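 active = fluorescence slope higher than the sample average by over 3 SD, cut at about -0.22 in these data, passing the limit was not always enough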;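 also: slope of raw intensity against log time taken from 70 to 1610 s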); details: recombinant KvBeta, 4-cyanobenzaldehyde reduction, at 10 µM, stronger effect = higher value
Voltage-gated potassium channel subunit beta-2 (Rattus norvegicus), sequence (P62483 whole entry, looked up): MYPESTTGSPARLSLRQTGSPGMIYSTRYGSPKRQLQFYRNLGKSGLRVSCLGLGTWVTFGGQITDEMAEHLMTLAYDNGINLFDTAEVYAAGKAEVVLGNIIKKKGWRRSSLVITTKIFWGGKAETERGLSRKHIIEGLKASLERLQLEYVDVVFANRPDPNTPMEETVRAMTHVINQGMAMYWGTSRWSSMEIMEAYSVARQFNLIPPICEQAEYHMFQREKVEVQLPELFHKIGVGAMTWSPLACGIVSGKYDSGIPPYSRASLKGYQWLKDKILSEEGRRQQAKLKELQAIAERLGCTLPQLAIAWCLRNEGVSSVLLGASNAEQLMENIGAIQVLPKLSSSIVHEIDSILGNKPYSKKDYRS

[5] = target: Voltage-gated potassium channel subunit beta-2 (Rattus norvegicus) (UniProt P62483); assay: enhancers of rat Kvbeta2 NADPH turnover – biochemical, NADPH fluorescence, primary screen (AID 623); details: Recombinant KvBeta, NADPH fluorescence decrease slope, 10 min; at 10 µM; stronger effect = lower value;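 also: fluorescence intensity change per second fitted from 20 to 320 s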
[6] = target: Alpha-2C adrenergic receptor (Homo sapiens) (UniProt P18825); assay: compounds altering alpha2C-coupled GIRK flux – cell-based, HEK293 alpha2C/GIRK1/2, thallium flux, primary screen (AID 624;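 active = fluorescence slope after compound addition differing from the mean of all screened samples at 99.7% confidence, in either direction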;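 also: slope of fluorescence ratio to pre-addition baseline per second over 15 to 24 s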); details: thallium flux BTC fluorescence, at 10 µM, actives lie on both sides
Alpha-2C adrenergic receptor (Homo sapiens), sequence (P18825 whole entry, looked up): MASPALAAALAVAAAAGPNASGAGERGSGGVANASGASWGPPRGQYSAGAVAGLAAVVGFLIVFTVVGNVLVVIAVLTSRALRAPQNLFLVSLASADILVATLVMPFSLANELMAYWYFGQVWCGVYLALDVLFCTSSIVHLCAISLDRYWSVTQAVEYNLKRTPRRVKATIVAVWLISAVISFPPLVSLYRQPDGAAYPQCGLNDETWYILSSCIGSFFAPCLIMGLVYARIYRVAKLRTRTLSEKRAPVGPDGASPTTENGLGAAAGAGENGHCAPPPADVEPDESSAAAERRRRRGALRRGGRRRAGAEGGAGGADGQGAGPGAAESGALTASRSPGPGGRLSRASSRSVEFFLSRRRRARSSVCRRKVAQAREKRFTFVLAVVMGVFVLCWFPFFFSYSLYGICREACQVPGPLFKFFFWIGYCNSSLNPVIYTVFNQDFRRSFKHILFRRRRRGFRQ

[7] = blockers of RIG-like receptor reporter activation – cell-based, Sendai virus stimulus, luciferase, 10K MLSCN set, TLR/RLR signaling modifier project, primary screen (AID 602276;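 active = inhibition at or above 50% at 10 µM; inactive = inhibition below 50%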;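 also: firefly luciferase from ISG56 promoter only with Renilla not read in this screen; 0% = Sendai virus plus DMSO and 100% = medium plus DMSO without virus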); details: HEK293 RL24 IRF3 luciferase reporter, at 10 µM, stronger effect = higher value
[8] = TLR3 IRF3 reporter activation blockers – cell-based, poly I:C stimulus, luciferase, 10K MLSCN set, primary screen (AID 602277;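 active = inhibition of the reporter signal at or above 50%; inactive = inhibition below 50%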); details: HEK293-TLR3 RL24 IRF3 luciferase reporter, at 10 µM, stronger effect = higher value

| Compound | cell count [1] | inhibition [1] | inhibition of aggregation [2] | nuclei count [2] [%] | inhibition [3] | nuclei count [3] [%] | fluorescence slope [4] | NADPH fluorescence slope [5] | slope [6] | inhibition [7] | inhibition [8] |
| --- | --- | --- | --- | --- | --- | --- | --- | --- | --- | --- | --- |
| COc1ccccc1NC(=O)C(C)NS(=O)(=O)c1ccc(F)cc1 (stereo not given) | 331 | 2.8% (inactive) | -6.8% (inactive) | 108 | -22.4% (inactive) | 100 | -0.476 (inactive) | -3.4e-05 (inactive) | 0.00634 (inactive) | 3.7% (inactive) | 46.5% (inactive) |
| Cc1cccc(-n2nc3c(c2NC(=O)CCC2CCCCC2)CS(=O)C3)c1C (stereo not given) | 637 | -8.7% (inactive) | -46.2% (inactive) | 80 | -27.4% (inactive) | 110 | -0.427 (inactive) | -2.6e-06 (inactive) | 0.00515 (inactive) | 10.6% (inactive) | 37.7% (inactive) |
| COc1ccc(C(=O)Nc2cccc(-c3nc4ncccc4o3)c2C)cc1OC | 729 | -44.9% (inactive) | -4.4% (inactive) | 96.1 | -22.4% (inactive) | 109 | -0.562 (inactive) | 1.4e-05 (inactive) | 0.00564 (inactive) | -16.3% (inactive) | -34.5% (inactive) |
| Cc1cc(C)c2ccc(N)nc2c1O | 408 | 0.1% (inactive) | 22.6% (inactive) | 6.8 | 41.6% (inactive) | 107 | -0.462 (inactive) | -5e-05 (inactive) | 0.00457 (inactive) | 21% (inactive) | 29.8% (inactive) |
| COC(=O)c1cccc(NC(=O)CSc2nnc(COc3ccc(C#N)cc3)n2-c2ccccc2)c1 | 599 | 3.7% (inactive) | -5.1% (inactive) | 91.2 | -64.7% (inactive) | 120 | -0.586 (inactive) | 4.9e-05 (inactive) | 0.00802 (inactive) | -22% (inactive) | -18.5% (inactive) |

Reference: PubChem BioAssay
